TGFb inhibitor – blocks TGF-b signaling | HepG2 CAGA-GFP TGF-b/SMAD3 reporter, GFP fluorescence, 18 h; TGF-beta stimulated, 500 pg/mL final | Potency, µM (top dose mostly 46.1 µM), inactives show at the top dose activity, negative = inhibition, most hits filed as inhibitors | 410,000 compounds, 1.2% hits | AID 588855; further: on the % scale 0 is the no-effect control and ±100 the full control effect; nearly all actives have a fitted effect of over 65% in size
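Cell-based qHTS in HEPG2 carrying a CAGA-GFP Smad reporter; compounds added before 500 pg/mL final TGF-beta, 18 h incubation at 37 degrees C, GFP fluorescence quantified per cell by imaging cytometry.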
Gal4-VP16 FLuc – counter-screen for ROR gamma inhibitors: Gal4-VP16 reporter. Drosophila S2 Gal4-VP16 UAS-luciferase, luminescence, 20 h. AID 2546. Potency, µM (titrated, usually from 53.6 µM), without a hit: at the top dose activity, negative = inhibition, usual class: inhibitors. 310,000 compounds, 3.5% hits;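 further: Gal4-VP16 expression switched on by copper sulfate through the metallothionein promoter; on the % scale 0 is the no-effect control and ±100 the full control effect; nearly all actives have a fitted effect of over 50% in size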
S2 tox – reduces viability in counter-screen for ATXN expression inhibitors; S2 cells (HEK-293 line with an ATXN2-luciferase reporter) viability, CellTiter-Fluor protease fluorescence, 24 h; Potency, µM (highest dose often 56.7 µM), usual class: cytotoxic; 400,000 compounds, 0.49% hits; further: nearly all actives have a fitted effect of over 40% in size
RORg inh – inhibitors of mouse ROR gamma transcriptional activity. Drosophila S2 Gal4-RORgamma UAS-luciferase reporter, 20 h. Potency, µM (top dose mostly 53.6 µM), without a hit: at the top dose activity change, negative = inhibition, hits mostly inhibitors. 310,000 compounds, 5.4% hits. AID 2551; further: on the % scale 0 is the no-effect control and ±100 the full control effect; nearly all actives have a fitted effect of over 60% in size
Target sequence (P51450 whole entry, looked up, the tested form may be a part): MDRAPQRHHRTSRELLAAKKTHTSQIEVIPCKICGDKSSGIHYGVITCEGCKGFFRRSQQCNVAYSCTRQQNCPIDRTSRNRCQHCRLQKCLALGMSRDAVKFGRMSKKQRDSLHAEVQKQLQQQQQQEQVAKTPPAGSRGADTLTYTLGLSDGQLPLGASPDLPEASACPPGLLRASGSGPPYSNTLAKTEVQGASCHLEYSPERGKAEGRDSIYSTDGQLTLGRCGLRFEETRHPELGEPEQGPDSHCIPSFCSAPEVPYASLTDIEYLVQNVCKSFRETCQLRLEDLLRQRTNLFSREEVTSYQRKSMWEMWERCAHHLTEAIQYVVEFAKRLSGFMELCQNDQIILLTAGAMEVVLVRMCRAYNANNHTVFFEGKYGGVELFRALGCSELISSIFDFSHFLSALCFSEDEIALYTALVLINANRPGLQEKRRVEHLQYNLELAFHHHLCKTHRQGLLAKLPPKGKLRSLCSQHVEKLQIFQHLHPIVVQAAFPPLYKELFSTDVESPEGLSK
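Compounds are pin-transferred onto Drosophila Schneider cells expressing a copper-inducible Gal4–ROR gamma transactivation domain fusion. After 1 hr, copper sulfate is added to 700 uM final; luciferase is read 20 hr later.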
ATXN2 expr inh – inhibitors of ATXN2 expression; 360,000 compounds, 0.72% hits; Potency, µM (top dose mostly 57 µM), for the others: at the highest dose activity change, negative = inhibition, usual class: inhibitors; AID 1745845; HEK-293 ATXN2-luciferase reporter, luminescence, 24 h; further: on the % scale 0 is the no-effect control and ±100 the full control effect; nearly all actives have a fitted effect of over 55% in size
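qHTS (up to 57 uM final) was run with 24 h compound exposure of reporter cells at 37 °C. Each well was multiplexed: SteadyGlo luminescence measured ATXN2-luciferase expression after a fluorogenic Gly-Phe-AFC viability readout (25 uM final).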
HepG2 viability – counter-screen for TGF-b inhibitors: cytotoxicity in HepG2 cells; HepG2 CAGA-GFP viability, ATP luminescence, 18 h; Potency, µM (doses to about 46.1 µM), for the others: at the top dose activity change, negative = cytotoxicity, usual class: cytotoxic; 410,000 compounds, 0.76% hits; AID 588856
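CellTiter-Glo luminescence gave cytotoxicity after 18 hours at 37 degrees C. The cells were HepG2 CAGA-GFP in 1% FBS DMEM, stimulated with 500 pg/mL TGF-beta after compound addition. %Activity was normalised to no-cell wells (complete cell-killing) and DMSO (no toxicity), and curves were fitted and classified.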
The depositor's hits bear a star; i = inactive; ? = inconclusive; / = no result given; [ ] = remark or other dose. The list is not random: actives were taken first. Their share in the collection is about 6.3%. The call rests on the fitted dose curve; in most records, active means well fitted curve in the direction sought with a large enough effect; inconclusive means small, poorly fitted or top-dose-only effect, or another doubt; inactive means no such curve, though single readings can be large; an effect the other way counts as inactive or inconclusive. Potency means the concentration at half of the fitted maximal effect.

SMILES | TGFb inhibitor | Gal4-VP16 FLuc | S2 tox | RORg inh | ATXN2 expr inh | HepG2 viability
CCOC(=O)C1=C(C)NC(=S)NC1C (configuration not stated) | 0% | -3% | i | ? | -3% | 7%
C/C(Cn1cnc([N+](=O)[O-])n1)=N\NC(=O)c1ccc(Br)cc1 | -1% | -4% | i | ? | 9% | 6%
CCN1CCN(Cc2c(O)ccc3oc(C)c(C(=O)Nc4cccc(C(F)(F)F)c4)c23)CC1 | ? | / | ? | / | ? | 13µM*
Cc1ccc(NCc2nnc3n2CCCCC3)cc1Cl | 3% | / | i | / | 9% | 3%
OC(COc1ccccc1)CSc1ncn[nH]1 (configuration not stated) | ? | -18% | i | 11% | 19% | -1%
Cc1occc1C(=O)NNC(=O)COc1ccc(Br)cc1Br | 8% | 2% | i | 16% | 38% | -2%
Oc1ccccc1C1SC(c2ccccc2O)SC(c2ccccc2O)S1 (configuration not stated) | ? | / | / | / | 20µM* | 22µM*
CN1C(=O)CN(CCN2CC(=O)N(C)C(=O)C2)CC1=O | -5% | / | i | / | / | 0%
C/C(Cn1nnc([N+](=O)[O-])n1)=N\NC(=O)c1ccccc1O | -42% | ? | i | 5.6µM* | -29% | -19%
COc1cccc(C(=O)O/N=C(\N)c2ccccn2)c1 | -8% | 14µM* | i | ? | / | -69%
O=C(CCN1CCCCC1)c1ccc2c(c1)OCCO2 | ? | 7.9µM* | i | 11µM* | 28% | -94%
CCOC(=O)N1CCN(Cc2nc3cc(NC(=O)CC(C)C)ccc3n2C(C)C)CC1 | / | / | / | / | / | 2%
O=C(NC(=S)Nc1cc(C(F)(F)F)ccc1N1CCOCC1)c1sc2ccccc2c1Cl | 0% | 4µM* | i | 2.2µM* | 0% | 4%
COc1ccc(N=[N+]([O-])c2ccc(OC)cc2)cc1 | 4% | ? | i | 8.9µM* | -29% | -7%
CN(C)C(=O)c1ccc(S(=O)(=O)NCc2ccccc2Cl)s1 | -22% | / | i | / | -11% | -18%
COc1ccccc1CNC(=S)NCCc1ccccc1 | -10% | ? | i | 2.5µM* | 5%[11.3 µM] | 0%
CNC(=S)NNC(=O)CSCc1c(Cl)cccc1Cl | -22% | 20µM* | ? | 11µM* | -24% | -7%
CNC(=O)CSCc1c(Cl)cccc1Cl | 3% | -6% | i | -20% | 2% | 10%
Cc1cc(=O)n(Cc2ccccc2)c(O)c1C#N | 11% | 6% | i | 19% | -6% | 17%
CCCCCCCCNS(=O)(=O)CCNCc1ccccc1OC | ? | / | ? | / | -36% | 13µM*
CN(C)/C=N/C(=S)Nc1ccc(Cl)cc1Cl | 0% | 5%[10 µM] | i | 13µM* | 30% | -146%
CC(CC(=O)N1CCN(c2cccc(Cl)c2)CC1)S(=O)(=O)c1ccc2c(c1)NC(=O)CO2 (configuration not stated) | -3% | 14µM* | ? | -41% | -26% | -2%
CCn1c(-c2ccccc2F)nc2cc(NC(C)=O)cc(C(=O)N3CCNC(=O)C3CC(=O)OC)c21 (configuration not stated) | / | / | i | / | / | /
Cc1cccc(/C=C2\CCC(=C3SCCCS3)C2=O)c1 | 0% | 3.5µM* | ? | 0.28µM* | -44% | -48%
COc1ccccc1NC(=S)NC(C)C(c1cccs1)N1CCOCC1 (configuration not stated) | -18% | ? | i | 13µM* | / | 0%
SMILES | TGFb inhibitor | Gal4-VP16 FLuc | S2 tox | RORg inh | ATXN2 expr inh | HepG2 viability
C/C(=N\NC(=O)c1cc(C2CC2)nc2ccccc12)c1ccc(O)cc1O | ? | 18µM* | ? | 16µM* | 2.5µM* | -17%
COc1ccc(NC(=O)c2oc3ccccc3c2NC(=O)Cc2coc3c(C)c(C)ccc23)cc1 | 2% | / | i | / | 3% | 4%
CC(=O)Oc1ccc2nc(/C=C/c3ccc(C=O)cc3)oc(=O)c2c1 | 2% | / | i | / | -17% | 8%
O=C(N/N=C\c1cc(Br)c(Br)o1)c1cncc(Br)c1 | 0% | 2µM* | i | 1.4µM* | -12% | -29%
CCCCc1cc2c(=O)c(C(=O)OC)c[nH]c2cc1OCc1ccccc1 | / | / | i | / | / | /
COc1cccc(C(=O)NC(C)c2nnc3n2CCN(CC=C(C)C)CC3)c1 (configuration not stated) | / | / | i | / | / | /
Cc1ccc(NC(=O)CSc2nnc(NC(=O)c3ccc(S(=O)(=O)N4CCOCC4)cc3)s2)cc1 | -7% | 32µM* | i | -103% | 33% | 3%
O=C1C=C(Nc2ccccc2C(=O)O)c2ccccc2C1=O | ? | 2% | i | -42% | 8% | 16µM*
CC(C)OCCCN1C(=O)c2[nH]nc(-c3ccccc3O)c2C1c1cccc(OCc2ccccc2)c1 (configuration not stated) | ? | / | / | / | / | 16µM*
CCOc1cccc2cc(-c3cn4cc(C)ccc4n3)c(=O)oc12 | 3% | ? | ? | 0.79µM* | -9% | 3%
CC1Cc2cc(S(=O)(=O)NCc3ccccc3)ccc2N1C(=O)C1CC1 (configuration not stated) | -17% | ? | i | 7% | -18% | -30%
C/C(=N\NC(=O)c1cc(C2CC2)nc2ccccc12)c1ccc(C)s1 | -2% | -3% | i | -30% | 2% | 0%
S=C(NCc1ccc(Cl)cc1)NCc1ccco1 | -22% | 10µM* | i | 7.1µM* | 10% | -11%
CCn1c2ccccc2c2cc(NC(=O)CSc3nnc(-c4cccc(F)c4)o3)ccc21 | 0% | 9% | i | -5% | ? | -1%
CCOc1ccc2nc(NC(=O)c3cnccn3)sc2c1 | 25% | ? | i | 1.6µM* | 24% | -19%
Cn1cc(C(N)=O)c2ccccc21 | 5% | -1% | i | -13% | 2% | -4%
COc1ccc(NC(=S)Nc2cc(C)[nH]n2)cc1Cl | -7% | ? | i | ? | 35% | -3%
O=C(NC1CCCCCCC1)c1cc(F)c(F)cc1Cl | -6% | -17% | i | 43% | 29% | -8%
